# Experimental data published in the supplement of paper PMC10646978.
# ± gives the standard deviation.
# Columns and labels:
# Settings in all cases: modulator concentration 10 µM
# [1] = test system: RAW-Dual (murine macrophage reporter line); assay: NF-kB reporter (SEAP) activity fold change vs agonist alone; higher = enhanced NF-kB activity
# Summary of the method: (§1)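 Overnight stimulation with a PRR agonist followed pre-incubation for 1 hour at 37 °C with compound at 10 μM final. This was done in RAW-Dual murine macrophage reporter cells seeded at 50 000 per well in 384-well plates. NF-κB (SEAP, QUANTI-Blue absorbance at 620 nm) and IRF (Lucia luciferase, QUANTI-Luc luminescence) were read from the supernatant. Each reporter's fold change relative to the mean agonist-only control on the same plate was averaged over replicate plates.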
# [2] = test system: RAW-Dual (murine macrophage reporter line); assay: IRF reporter (Lucia luciferase) activity fold change vs agonist alone; higher = enhanced IRF activity
# Summary of the method: as §1
# [3] = test system: RAW-Dual (murine macrophage reporter line); assay: viability score (confluency relative to resting cells, overnight) (fraction); higher = more viable, active = viable (0.7 or more)
# Summary of the method: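 RAW-Dual macrophages in 384-well plates were exposed overnight to compound at 10 μM final. Confluency was imaged with IncuCyte, and two confluency masks were generated with IncuCyte software over all imaged wells. The viability score is confluency expressed relative to resting cells. Compounds were called viable if both masks exceeded 70% of resting cells.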
# [4] = agonist: CpG ODN 1826 0.5 ug/mL
structure (smiles),measurement,setting,value
Cc1ccsc1C(=CCCN1CCC[C@@H](C(=O)O)C1)c1sccc1C,NF-kB reporter,[1]; [4],1.06 ± 0.084
same,NF-kB reporter,[1]; agonist: LPS 0.1 ug/mL,1.06 ± 0.053
same,NF-kB reporter,[1]; agonist: MPLA […],0.972 ± 0.033
same,IRF reporter,[2]; agonist: 3'3'-cGAMP 10 ug/mL,0.857 ± 0.056
same,IRF reporter,[2]; agonist: LPS 0.1 ug/mL,0.961 ± 0.05
same,IRF reporter,[2]; agonist: MPLA […],0.732 ± 0.082
same,viability score,[3],0.997 (active)
Clc1cccc(C=Nc2ccc(N=Cc3cccc(Cl)c3Cl)cc2)c1Cl,NF-kB reporter,[1]; [4],0.979 ± 0.081
same,NF-kB reporter,[1]; agonist: LPS 0.1 ug/mL,1.08 ± 0.07
same,NF-kB reporter,[1]; agonist: MPLA […],1 ± 0.04
same,IRF reporter,[2]; agonist: 3'3'-cGAMP 10 ug/mL,0.815 ± 0.059
same,IRF reporter,[2]; agonist: LPS 0.1 ug/mL,1.05 ± 0.056
same,IRF reporter,[2]; agonist: MPLA […],1.09 ± 0.12
same,viability score,[3],1 (active)
Fc1ccc(CN2CCc3c([nH]c4ccccc34)C2)c(F)c1,NF-kB reporter,[1]; [4],0.636 ± 0.051
same,NF-kB reporter,[1]; agonist: LPS 0.1 ug/mL,0.378 ± 0.05
same,NF-kB reporter,[1]; agonist: MPLA […],0.62 ± 0.082
same,IRF reporter,[2]; agonist: 3'3'-cGAMP 10 ug/mL,0.909 ± 0.029
same,IRF reporter,[2]; agonist: LPS 0.1 ug/mL,1.32 ± 0.2
same,IRF reporter,[2]; agonist: MPLA […],1.21 ± 0.16
same,viability score,[3],0.212 (inactive)
CCc1c(C)nc(-n2nc(C)cc2NC(=O)CSCc2ccccc2)[nH]c1=O,NF-kB reporter,[1]; [4],0.901 ± 0.056
same,NF-kB reporter,[1]; agonist: LPS 0.1 ug/mL,0.603 ± 0.082
same,NF-kB reporter,[1]; agonist: MPLA […],0.885 ± 0.038
same,IRF reporter,[2]; agonist: 3'3'-cGAMP 10 ug/mL,0.973 ± 0.065
same,IRF reporter,[2]; agonist: LPS 0.1 ug/mL,1.22 ± 0.078
same,IRF reporter,[2]; agonist: MPLA […],1.07 ± 0.099
same,viability score,[3],1.02 (active)
CSc1ccc(C2Nc3ccccc3-c3nnc(SCc4ccc(C)cc4)nc3O2)cc1 (stereo unspecified),NF-kB reporter,[1]; [4],0.817 ± 0.094
same,NF-kB reporter,[1]; agonist: LPS 0.1 ug/mL,0.952 ± 0.047
same,NF-kB reporter,[1]; agonist: MPLA […],1.19 ± 0.1
same,IRF reporter,[2]; agonist: 3'3'-cGAMP 10 ug/mL,0.877 ± 0.058
same,IRF reporter,[2]; agonist: LPS 0.1 ug/mL,1.08 ± 0.091
same,IRF reporter,[2]; agonist: MPLA […],1.18 ± 0.14
same,viability score,[3],1.01 (active)
NC12CC3CC(CC(C3)C1)C2,NF-kB reporter,[1]; [4],1.19 ± 0.31
same,NF-kB reporter,[1]; agonist: LPS 0.1 ug/mL,1.09 ± 0.066
same,NF-kB reporter,[1]; agonist: MPLA […],1.01 ± 0.087
same,IRF reporter,[2]; agonist: 3'3'-cGAMP 10 ug/mL,0.874 ± 0.061
same,IRF reporter,[2]; agonist: LPS 0.1 ug/mL,1.13 ± 0.15
same,IRF reporter,[2]; agonist: MPLA […],1.06 ± 0.2
same,viability score,[3],0.999 (active)
O=C(c1ccc(F)cc1)C1CCN(CCn2c(=O)[nH]c3ccccc3c2=O)CC1,NF-kB reporter,[1]; [4],0.477 ± 0.028
same,NF-kB reporter,[1]; agonist: LPS 0.1 ug/mL,0.956 ± 0.1
same,NF-kB reporter,[1]; agonist: MPLA […],1.34 ± 0.072
same,IRF reporter,[2]; agonist: 3'3'-cGAMP 10 ug/mL,1.47 ± 0.068
same,IRF reporter,[2]; agonist: LPS 0.1 ug/mL,1.21 ± 0.19
same,IRF reporter,[2]; agonist: MPLA […],1.45 ± 0.34
same,viability score,[3],0.314 (inactive)
C#CCC(Cc1cnc2nc(N)nc(N)c2n1)c1ccc(C(=O)N[C@@H](CCC(=O)O)C(=O)O)cc1 (stereo partly specified),NF-kB reporter,[1]; [4],0.605 ± 0.045
same,NF-kB reporter,[1]; agonist: LPS 0.1 ug/mL,0.856 ± 0.14
same,NF-kB reporter,[1]; agonist: MPLA […],0.778 ± 0.038
same,IRF reporter,[2]; agonist: 3'3'-cGAMP 10 ug/mL,0.774 ± 0.18
same,IRF reporter,[2]; agonist: LPS 0.1 ug/mL,0.955 ± 0.032
same,IRF reporter,[2]; agonist: MPLA […],0.911 ± 0.083
same,viability score,[3],0.667 (inactive)
CN(C)CCNC(=O)C(=O)NC(c1ccccc1)c1ccccc1,NF-kB reporter,[1]; [4],1.03 ± 0.11
same,NF-kB reporter,[1]; agonist: LPS 0.1 ug/mL,1.01 ± 0.089
same,NF-kB reporter,[1]; agonist: MPLA […],0.95 ± 0.027
same,IRF reporter,[2]; agonist: 3'3'-cGAMP 10 ug/mL,0.998 ± 0.042
same,IRF reporter,[2]; agonist: LPS 0.1 ug/mL,1.03 ± 0.091
same,IRF reporter,[2]; agonist: MPLA […],0.962 ± 0.12
same,viability score,[3],0.996 (active)
CCOc1ccc2nc(NC(=O)c3ccc(Br)cc3F)sc2c1,NF-kB reporter,[1]; [4],1.15 ± 0.095
same,NF-kB reporter,[1]; agonist: LPS 0.1 ug/mL,1.1 ± 0.098
same,NF-kB reporter,[1]; agonist: MPLA […],1 ± 0.041
same,IRF reporter,[2]; agonist: 3'3'-cGAMP 10 ug/mL,0.873 ± 0.071
same,IRF reporter,[2]; agonist: LPS 0.1 ug/mL,1.05 ± 0.067
same,IRF reporter,[2]; agonist: MPLA […],0.946 ± 0.15
same,viability score,[3],0.994 (active)
C=C(C)CSC1=C(C#N)C(c2ccccc2)CC(=O)N1 (stereo unspecified),NF-kB reporter,[1]; [4],1.13 ± 0.091
same,NF-kB reporter,[1]; agonist: LPS 0.1 ug/mL,0.954 ± 0.071
same,NF-kB reporter,[1]; agonist: MPLA […],0.951 ± 0.092
same,IRF reporter,[2]; agonist: 3'3'-cGAMP 10 ug/mL,0.772 ± 0.025
same,IRF reporter,[2]; agonist: LPS 0.1 ug/mL,1.03 ± 0.15
same,IRF reporter,[2]; agonist: MPLA […],0.999 ± 0.17
same,viability score,[3],1.01 (active)
CSC1CCN(C(=O)Nc2ccc(C)c(C)c2)C1 (stereo unspecified),NF-kB reporter,[1]; [4],1.03 ± 0.38
same,NF-kB reporter,[1]; agonist: LPS 0.1 ug/mL,0.953 ± 0.11
same,NF-kB reporter,[1]; agonist: MPLA […],0.985 ± 0.063
same,IRF reporter,[2]; agonist: 3'3'-cGAMP 10 ug/mL,0.906 ± 0.038
same,IRF reporter,[2]; agonist: LPS 0.1 ug/mL,0.954 ± 0.17
same,IRF reporter,[2]; agonist: MPLA […],1.09 ± 0.11
same,viability score,[3],0.999 (active)
O=C(Nc1cc(C(F)(F)F)cc(C(F)(F)F)c1)c1ccc([N+](=O)[O-])cc1,NF-kB reporter,[1]; [4],0.977 ± 0.09
same,NF-kB reporter,[1]; agonist: LPS 0.1 ug/mL,1.03 ± 0.14
same,NF-kB reporter,[1]; agonist: MPLA […],1.02 ± 0.063
same,IRF reporter,[2]; agonist: 3'3'-cGAMP 10 ug/mL,0.998 ± 0.03
same,IRF reporter,[2]; agonist: LPS 0.1 ug/mL,1.42 ± 0.14
same,IRF reporter,[2]; agonist: MPLA […],1.05 ± 0.075
same,viability score,[3],1.01 (active)
